SMILES strings stand for the structures. Values joined by “and” are separate entries in the source; they are usually repeats but may differ in a detail not shown here. Identical values can stand only once. Records with an inconclusive call do not appear. A structure can be active in one record and inactive in another. Active and inactive are the calls of the source. Rule for the calls: active = hit-call score of the fitted dose curve at least 0.9, where 1 is the maximum; inconclusive = response in the unintended direction; inactive = score below 0.9.

Sequence of Peroxisome proliferator-activated receptor gamma (Homo sapiens) (P37231 whole entry, looked up): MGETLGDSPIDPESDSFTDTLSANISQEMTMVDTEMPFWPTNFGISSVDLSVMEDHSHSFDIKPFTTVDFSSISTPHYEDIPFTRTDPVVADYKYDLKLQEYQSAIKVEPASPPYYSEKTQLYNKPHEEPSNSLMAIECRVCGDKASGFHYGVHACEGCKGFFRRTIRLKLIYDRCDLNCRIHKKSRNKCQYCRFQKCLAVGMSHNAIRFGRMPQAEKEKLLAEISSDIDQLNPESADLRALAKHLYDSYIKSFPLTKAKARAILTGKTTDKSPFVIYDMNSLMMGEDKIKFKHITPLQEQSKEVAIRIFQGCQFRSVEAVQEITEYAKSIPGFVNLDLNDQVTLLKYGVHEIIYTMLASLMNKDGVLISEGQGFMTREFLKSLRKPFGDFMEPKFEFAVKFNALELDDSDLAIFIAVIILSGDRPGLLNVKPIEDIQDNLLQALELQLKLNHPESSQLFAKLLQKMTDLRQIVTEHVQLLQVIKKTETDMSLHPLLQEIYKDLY

In the experiment the target is Peroxisome proliferator-activated receptor gamma (Homo sapiens) (UniProt P37231). The experiment is described as follows: ATG_PPARg_TRANS: Attagene TRANS-FACTORIAL HepG2 Assay for human Peroxisome Proliferator-activated Receptor-gamma (PPARg) (AID 2283007). As to the method:
ATG_TRANS is a cell-based, multiplexed-readout assay that uses HepG2, a human liver cell line, with measurements taken at 24 hours after chemical dosing in a 24-well plate.ATG_PPARg_TRANS is one of 30 assay component(s) measured or calculated from the ATG_TRANS assay. It is designed to make measurements of mRNA induction, a form of inducible reporter, as detected with fluorescence intensity signals by Reverse transcription polymerase chain reaction (RT-PCR) and Capillary electrophoresis technology.Data from the assay component ATG_PPARg_TRANS was analyzed into 1 assay endpoint. This assay endpoint, ATG_PPARg_TRANS, was analyzed in the positive analysis fitting direction relative to DMSO as the negative control and baseline of activity. Using a type of inducible reporter, measures of mRNA for gain-of-signal activity can be used to understand the reporter gene at the transcription factor-level as they relate to the gene PPARG. Furthermore, this assay endpoint can be referred to as a primary readout, because this assay has produced multiple assay endpoints where this one serves a reporter gene function. To generalize the intended target to other relatable targets, this assay endpoint is annotated to the nuclear receptor intended target family, where the subfamily is non-steroidal.
Human liver HepG2 cells are transiently transfected with multiple reporter transcription units (MRTUs) in 6-well plates using FuGene 6 reagent (Roche; 3 ml FuGene/1 mg DNA). The MRTU constructs are regulated by a cis-regulating element (promoter). […] A major difference between the CIS and TRANS system is that in CIS activities of endogenous TFs are measured, whereas the TRANS assay evaluates changes in activities of exogenous, chimeric NR-Gal4 proteins. […] At the end of 24 hour incubation, total RNA was isolated using TriZol reagent (Invitrogen). The isolated RNA is then reverse-transcribed using oligo(dT) primer and Mo-MLV reverse transcriptase (Invitrogen) with DNAse I (Ambion) treatment for 30 min. The one-tenth of the produced cDNA was amplified by PCR using Taq DNA polymerase (Invitrogen) and two reporter sequence-specific primers. The PCR products were fluorescently labeled by primer extension with 6-arboxyfluorescein (6-FAM) 5'-labeled reporter sequence-specific primer (2 min at 95 C, 20 s at 68 C and 10 min at 72 C) and these products were digested with 5U of HpaI (New England Biolabs) for 2h at 37 C. The fragments were purified using Qiaquick PCR columns (Qiagen), analyzed on an ABI 3130xL genetic analyzer (Applied Biosystems) with peak positions identified by using a set of X-rhodamine (ROX)-labeled MapMarker1000 molecular weight standards (BioVentures). The raw capillary electrophoresis data was processed using Attagraph software (Attagene).
With `C[C@H]1O[C@@H](O[C@H]2[C@@H](O)C[C@H](O[C@H]3[C@@H](O)C[C@H](O[C@H]4CC[C@@]5(C)[C@H](CC[C@@H]6[C@@H]5CC[C@]5(C)[C@@H](C7=CC(=O)OC7)CC[C@]65O)C4)O[C@@H]3C)O[C@@H]2C)C[C@H](O)[C@@H]1O`, the result was inactive.

Regarding `CCN(CC)C(=O)Cl`, the compound was classed as inactive.

As for `CCC(=O)C(CC(C)N(C)C)(c1ccccc1)c1ccccc1` (stereo not given), the result was inactive.

In the case of `O=c1[nH]c(=O)[nH]c(=O)[nH]1`, the compound was classed as inactive.

On to `COP(=O)(OC)O/C(=C\Cl)c1cc(Cl)c(Cl)cc1Cl`, for which the AC50 – broadly, the concentration at which the activity in the assay is half-maximal – was 10.8 µM (active).

Take `CCCCCCCCCl`: the compound was called inactive.

As to `O=[N+]([O-])c1c(Cl)c(Cl)cc(Cl)c1Cl`, the AC50 was 0.905 µM (active).

With `CCOP(=S)(OCC)Oc1nc(Cl)c(Cl)cc1Cl`, the AC50 was 46.8 µM (active).

With `CCc1ccccc1C`, the compound was called inactive.

Turning to `CCOC(=O)CP(=O)(OCC)OCC`, the outcome was inactive.

As for `O=C(O)C(F)(F)C(F)(F)C(F)(F)C(F)(F)C(F)(F)C(F)(F)F`, the half-maximal activity concentration (AC50) was 65.4 µM (active) and 72.5 µM (active); the compound was called inactive.

As for `Nc1ccc(N=Nc2ccc(-c3ccc(N=Nc4c(S(=O)(=O)O)cc5cc(S(=O)(=O)O)c(N=Nc6ccccc6)c(O)c5c4N)cc3)cc2)c(N)c1`, the outcome was inactive.

Turning to `O=S(=O)(c1ccc(Cl)cc1)c1ccc(Cl)cc1`, the half-maximal activity concentration (AC50) is 7.7 µM (active).

For `Cc1cc(=O)[nH]o1`, the compound was classed as inactive.

Turning to `CC(C)(c1ccccc1)c1ccc(O)c(C(C)(C)c2ccccc2)c1`, the compound was called inactive.

Take `C[C@@H](Oc1ccc(Cl)cc1Cl)C(=O)O`: the concentration at half-maximal activity (AC50) is 49.4 µM (active).

In the case of `CCNc1nc(NC(C)(C)C)nc(SC)n1`, the AC50 was 29.5 µM (active).

For `Oc1cccc2cccnc12`, the compound was called inactive.

In the case of `C[C@@H]1C[C@@H]([C@H](O)CC2CC(=O)NC(=O)C2)C(=O)[C@@H](C)C1`, the AC50 is 23.4 µM (active) and the outcome was inactive.

For the compound `CC(=O)OC(c1ccccc1)C(Cl)(Cl)Cl` (stereo not given), the compound was classed as inactive.

`OCC(O)CCl` (stereo not given): the compound was classed as inactive.

Consider `COC(=O)Cc1ccccc1`, for which the call was inactive.

As to `O=C(O)C(F)(F)C(F)(F)C(F)(F)C(F)(F)C(F)(F)C(F)(F)C(F)(F)C(F)(F)C(F)(F)C(F)(F)F`, the AC50 was 25.5 µM (active) and 13.3 µM (active).

For the compound `CC1CN1P(=O)(N1CC1C)N1CC1C` (stereo not given), the compound was called inactive.

On to `O=[N+]([O-])c1ccc(O)c([N+](=O)[O-])c1`, for which the outcome was inactive.

Regarding `CC1(C)CCC(Cc2ccc(Cl)cc2)C1(O)Cn1cncn1` (stereo not given), the compound was classed as inactive.

Regarding `ClCc1cccnc1`, the half-maximal activity concentration (AC50) was 51.8 µM (active).

In the case of `CC(C)(C)c1cc(O)ccc1O`, the half-maximal activity concentration (AC50) was 52.5 µM (active).

Take `O=C(O)Cc1ccccc1`: the result was inactive.

With `COS(=O)(=O)c1ccc(C)cc1`, the outcome was inactive.

`Cl/C=C\C[N+]12CN3CN(CN(C3)C1)C2`: the compound was classed as inactive.

On to `O=C(OC1CCCCC1)c1ccccc1C(=O)OC1CCCCC1`, for which the AC50 was 8.15 µM (active).

For the compound `C=C(C)C(=O)[O][Sn]([CH2]CCC)([CH2]CCC)[CH2]CCC`, the AC50 was 0.291 µM (active).

With `CCCCOCCOC(C)=O`, the compound was classed as inactive.

As to `CCC1(c2ccc(N)cc2)CCC(=O)NC1=O` (stereo not given), the outcome was inactive.

Regarding `ClC(Cl)=C(Cl)C(Cl)=C(Cl)Cl`, the compound was called inactive.

Turning to `CC(=O)C(Cl)C(=O)N(C)C` (stereo not given), the result was inactive.

For the compound `CC(C)c1cccc(C(C)C)c1O`, the compound was called inactive.

The record behind these values is PubChem BioAssay (EPA / NIEHS).
